As a reminder, the AC50 is the midpoint of the concentration-response curve, whichever way the signal moves.

The text below walks through data of PubChem BioAssay (EPA / NIEHS).

“And” between values parts separate entries of the source, which are not always exact repeats. Equal entries are not always repeated. The source holds several records for some structures; these can differ, active in one and inactive in another. The source made the active and inactive calls. The calls were made as follows: active = hit-call score of the fitted dose curve at least 0.9, where 1 is the maximum; inactive = score below 0.9.

Read-out in the assay: Monokine induced gamma interferon (MIG), CXCL9 (gene 4283)
Kind of assay: BSK_3C_MIG: BioMAP Diversity Plus: 3C Assay for Monokine induced gamma interferon (MIG) Biomarker Activity (AID 2283021).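 As to AC50: MIG protein level measured by immunoassay in the treated endothelial cultures.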 The note with it: primary human endothelial cells (HUVEC); actives raise or lower the signal. How it is done:
BSK_3C is a cell-based, multiplexed-readout assay that uses umbilical vein endothelium, a human vascular primary cell, with measurements taken at 24 hours after chemical dosing in a 96-well plate.BSK_3C_MIG is an assay component measured in the BSK_3C assay. It measures MIG antibody related to regulation of gene expression using ELISA technology.Data from the assay component BSK_3C_MIG was analyzed into 1 assay endpoint. This assay endpoint, BSK_3C_MIG, was analyzed with bidirectional fitting relative to DMSO as the negative control and baseline of activity. Using a type of binding reporter, gain or loss-of-signal activity can be used to understand changes in the signaling as they relate to the gene CXCL9. Furthermore, this assay endpoint can be referred to as a primary readout, because this assay has produced multiple assay endpoints where this one serves a signaling function. To generalize the intended target to other relatable targets, this assay endpoint is annotated to the cytokine intended target family, where the subfamily is chemotactic factor.
The levels of cell surface (or secreted, indicated by the prefix "s") biomarker endpoints were measured by ELISA. Overt cytotoxicity to cells in confluent adherent cultures (all systems other than the BT system) was assessed by measuring total protein levels using sulforhodamine B (SRB) staining in parallel cultures at the time of biomarker measurements, indicated as SRB endpoints. For proliferation assays for adherent cell types, individual cell types are cultured at sub-confluence and relative cell numbers quantified by SRB staining at time points optimized for each system (48 h: 3C and CASM3C systems; 72 h: BT and HDF3CGF systems; 96 h: SAg system). SRB was performed by staining cells with 0.1% SRB after fixation with 10% TCA and reading wells at 560 nm.Viability and proliferation of PBMC (T cells) was quantified by Alamar Blue reduction for the SAg and BT systems. For PBMC viability (referred to as PBMC Cytotoxicity within the assay endpoint names), cells were plated (75,000/well in a 96-well plate) and then chemical samples added for 1 h before addition of activators, SEB and TSST-1 (20 ng/mL final concentration each). Cells were incubated for 90 h. Then, Alamar Blue (20 uL/well) (Invitrogen, Cat DAL1100) was added for 6 h, and the plates were read with a fluorescence microplate reader at 546/580 nm (excitation/emission). For PBMC proliferation, cells were plated and activated as above but incubated for only 16 h prior to addition of Alamar Blue. Plates were read after 6 h.
Regarding `OCCC(F)(F)C(F)(F)C(F)(F)C(F)(F)C(F)(F)C(F)(F)F`, the result was inactive; the AC50 was 44.8 µM (active) and 45.3 µM (active). For the compound `Oc1cccc(O)c1`, the result was inactive. For `O=C(O)Cc1cc(I)c(Oc2cc(I)c(O)c(I)c2)c(I)c1`, the outcome was inactive. Same read-out and setting: in the case of `CCCCC(CC)COC(=O)CCCCC(=O)OCC(CC)CCCC` (stereo not given) it was “inactive”.

In the case of `Oc1cc2ccccc2c2ccccc12`, the AC50 was 11.3 µM (active). Regarding `OC1CCC(C2CCCCC2)CC1` (stereo not given), the result was inactive. Regarding `CCCCOCCO`, the result was inactive. Consider `Cc1cc(CCN2CCN(c3nsc4ccccc34)CC2)cc2c1NC(=O)CC2(C)C`, for which the half-maximal activity concentration (AC50) is 35.8 µM (active). As to `CCC(C)(C)C1CCC(O)CC1` (stereo not given), the result was inactive. Turning to `CN1CCN(c2ccccc2/C=C2\SCCN(c3ccc(Cl)c(Cl)c3)C2=O)CC1`, the outcome was inactive.

As for `CN1CCC[C@H]1c1cccnc1`, the result was inactive. Turning to `CC(C)(C)c1ccc(O)c(C(C)(C)C)c1`, the AC50 was 14.7 µM (active).

For the compound `C#C[C@]1(O)CC[C@H]2[C@@H]3CCC4=CC(=O)CC[C@@H]4[C@H]3CC[C@@]21C`, the outcome was inactive.

As to `O=[N+]([O-])c1ccc(O)cc1`, the outcome was inactive. For `CCCCC(CC)COC(=O)CCCCC(=O)OCc1ccccc1` (stereo not given), the outcome was inactive. For `ClC1=C(Cl)C(Cl)(Cl)C(Cl)=C1Cl`, the AC50 is 10.5 µM (active).

With `Cc1oc(-c2ccccc2)nc1CCOc1ccc(C[C@H](Nc2ccccc2C(=O)c2ccccc2)C(=O)O)cc1`, the AC50 was 36.8 µM (active). As to `CCCOC(=O)c1ccc(O)cc1`, the outcome was inactive. Regarding `CCCCCCCCOC(=O)CCCCCCCCC(=O)OCCCCCCCC`, the outcome was inactive. As for `Cc1cc(C)c(O)c(C)c1`, the outcome was inactive. Turning to `CC(C)(C)c1cc(C(C)(C)C)c(O)c(C(C)(C)C)c1`, the result was inactive. The same measure, in the same setting: the same measure for `c1ccc2cc3c(ccc4ccccc43)cc2c1`: “inactive”.

On to `CCC(=C(c1ccc(O)cc1)c1ccc(OCCN(C)C)cc1)c1ccccc1`, for which the AC50 was 11.1 µM (active). Take `CC(=O)NC1(c2cccc(F)c2)CCN(CC[C@@]2(c3ccc(Cl)c(Cl)c3)CN(c3ccccc3)C(=O)CO2)CC1`: the result was inactive. Consider `O=C(O)c1ccccc1C(c1ccc(O)cc1)c1ccc(O)cc1`, for which the outcome was inactive.

In the case of `CC(O)CO` (stereo not given), the result was inactive.

As for `CCc1ccc(CCOc2ccc(CC3SC(=O)NC3=O)cc2)nc1` (stereo not given), the outcome was inactive.

For the compound `Nc1cccc2c(N)cccc12`, the outcome was inactive. On to `CC[C@H](C)[C@@H](C(=O)O)n1sc2ccccc2c1=O`, for which the result was inactive.

With `c1ccc2c(c1)Cc1ccccc1-2`, the result was inactive. As to `CCCOc1sc(C(=O)N2CCC(c3cc(CN)ccc3F)CC2)c(C)c1Br`, the half-maximal activity concentration (AC50) is 11.1 µM (active). Consider `CC(=O)CC(C)(C)O`, for which the outcome was inactive. For `NC(=O)N1C(=O)C(C(=O)c2cc(Cl)cs2)c2cc(F)c(Cl)cc21` (stereo not given), the outcome was inactive. For the compound `CCCCCCCCCCCCc1ccccc1S(=O)(=O)O`, the result was inactive. Regarding `NCC(F)(F)C(F)(F)C(F)(F)C(F)(F)C(F)(F)C(F)(F)C(F)(F)F`, the result was inactive.

For `C[C@@H]1C[C@H]2[C@@H]3CCC4=CC(=O)C=C[C@]4(C)[C@@]3(F)[C@@H](O)C[C@]2(C)[C@@]1(O)C(=O)COP(=O)(O)O`, the outcome was inactive. `CC(C)CCCCCCOC(=O)CCCCC(=O)OCCCCCCC(C)C`: the result was inactive. As for `CC[C@H](c1ccc(O)cc1)[C@@H](CC)c1ccc(O)cc1`, the AC50 is 37.4 µM (active). Regarding `c1ccc2c(c1)ccc1ccccc12`, the result was inactive.
